The sample as a whole holds a higher share of hits than the screen did.
PglD DTNB = blocks C. jejuni PglD acetyltransferase activity | 0.098% of 360,000 active | purified PglD enzyme, DTNB colorimetric CoA detection | inhibition, % at 12.5 µM; in the data active means inhibition above about 16%, passing the limit was not always enough; inconclusive means no clear call, values can overlap the other calls
Glyco luc inh = blocks N-linked glycosylation in D54 reporter cells | D54 ERlucT glycosylation luciferase reporter, 24 h; percent of 100 nM tunicamycin response | reporter increase, % at 12.5 µM | 0.23% of 360,000 active | AID 588692;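 active means mean luciferase reporter signal, scaled so untreated is 0 and the glycosylation-blocking control 100, at or above a set limit in every replicate; inconclusive means mean reaches the limit but not every replicate does; inactive means mean below the limit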;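 further: luciferase carries N-glycosylation sites so blocking glycosylation raises the light; 0% = median of neutral control wells and 100% = median of 100 nM tunicamycin wells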
Rtt109 Vps75 = C. albicans Rtt109 histone acetyltransferase inhibition; 0.16% of 330,000 active; inhibition, % at 34.9 µM; Q5AAJ8; purified Rtt109/Vps75, ThioGlo CoA-SH fluorescence, 4 h; AID 540336;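 active means inhibition of at least 50% in every replicate; inconclusive means best replicate reaches 50% inhibition but some replicates fall short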
Target sequence (Q5AAJ8 whole entry, looked up): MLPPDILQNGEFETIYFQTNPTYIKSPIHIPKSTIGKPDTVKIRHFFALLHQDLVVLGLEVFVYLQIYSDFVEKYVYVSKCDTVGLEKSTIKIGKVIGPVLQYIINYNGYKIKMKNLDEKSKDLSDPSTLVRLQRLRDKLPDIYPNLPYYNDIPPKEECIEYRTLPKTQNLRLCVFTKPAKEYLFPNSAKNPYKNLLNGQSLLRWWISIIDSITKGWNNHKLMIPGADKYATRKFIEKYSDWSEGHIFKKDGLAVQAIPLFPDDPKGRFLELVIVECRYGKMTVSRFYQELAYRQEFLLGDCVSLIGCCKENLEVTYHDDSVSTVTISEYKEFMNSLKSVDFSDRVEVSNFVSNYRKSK
DENV2 CPE = DENV2-induced cell death inhibition | AID 651640 | DENV2-infected cells, cytopathic effect rescue, plate reader | CPE inhibition, % at 9.99 µM | 1.7% of 350,000 active; in the data active means CPE inhibition above about 20%, passing the limit was not always enough; inconclusive means no clear call, values can overlap the other calls; tested in BHK-21 cells;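 further: 0% = median of neutral control wells and 100% = median of positive control wells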
* = called active by the depositor; u = inconclusive; x = no result shown; ! = a repeat was not active.

SMILES | PglD DTNB | Glyco luc inh | Rtt109 Vps75 | DENV2 CPE
O=C(N[C@@H]1CC[C@@H](CCNS(=O)(=O)c2ccc(Cl)cc2)O[C@@H]1CO)c1cccc(F)c1 | 2.5 | x | x | -17.1
O=C(Cc1ccccn1)N1CC2(C1)[C@@H](c1ccccc1)[C@@H](CO)N2C(=O)c1ccccc1 | x | x | x | 3.2
COc1ccc(CN(C)C[C@H]2Oc3c(NC(=O)NC(C)C)cccc3C(=O)N([C@@H](C)CO)C[C@H]2C)cc1 | 16.3* | x | x | 16.6
O=C(c1cccnc1)N1C[C@@H]2[C@H](c3ccccc31)[C@H](CO)N2CC1CCCCC1 | -0.3 | x | x | 29.2*
CN1CCN(C(=O)C[C@@H]2CC[C@H]3[C@@H](COC[C@H](O)CN3C(=O)C3CCCC3)O2)CC1 | -1.1 | x | x | 76.1*
C/C=C/c1ccc(C2[C@H]3CNC[C@@H]2N3Cc2nccs2)cc1 (some centres undefined) | x | x | x | 39.1*!
CN(C)CC(=O)N1[C@H](CO)[C@H](c2ccccc2)C12CN(C(=O)c1ccccc1)C2 | x | x | x | 1.0
N#C[C@@H]1[C@H](c2ccccc2-c2ccc(F)cc2)[C@H](CO)N1C(=O)NC1CCCCC1 | x | x | x | -11.5
O=C(NC1CCCCC1)N[C@@H]1CC[C@H](CCNS(=O)(=O)c2ccccc2)O[C@@H]1CO | -3.3 | x | x | -5.9
CCCOc1cccc(C(=O)Nc2ccc(CN3CCOCC3)cc2)c1 | 5.6 | -2.4 | -1.9 | 25.3*
C[C@@H]1CN([C@H](C)CO)C(=O)Cc2cc(NC(=O)Cc3cn(C)c4ccccc34)ccc2O[C@@H]1CN(C)C(=O)Nc1cccc2ccccc12 | -7.7 | x | x | 45.0*
CCn1ncc(C2=NOC(C(=O)NCc3ccc(Cl)cc3)C2)c1C (centres undefined) | -0.7 | 36.2* | 1.7 | x
CN1CCN(C(=O)C[C@H]2CC[C@H]3[C@@H](COC[C@H](O)CN3C(=O)C3CCCC3)O2)CC1 | 0.2 | x | x | 16.6
Cc1ccc(S(=O)(=O)N[C@H]2CC[C@@H](CCn3cc(-c4cccc(F)c4)nn3)O[C@H]2CO)cc1 | 1.8 | x | x | 34.3*
C[C@@H]1CN([C@H](C)CO)C(=O)c2cc(C#CC3CCCC3)cnc2O[C@H]1CN(C)C(=O)c1ccncc1 | 1.5 | x | x | 6.6
C[C@@H]1CN([C@@H](C)CO)C(=O)Cc2cc(NC(=O)Nc3cccc4ccccc34)ccc2O[C@@H]1CN(C)Cc1ccc(C(=O)O)cc1 | -3.6 | x | x | 48.9*
CCC(=O)N1CC2(C1)[C@@H](c1ccc(-c3cccc(F)c3)cc1)[C@@H](CO)N2CC1CC1 | x | x | x | 20.5*
C[C@H]1CN([C@@H](C)CO)C(=O)CCCn2cc(nn2)CO[C@@H]1CN(C)S(=O)(=O)c1ccc(Oc2ccccc2)cc1 | 3.1 | 0.4 | x | 34.6*!
COc1ccccc1-c1ccc(C2[C@@H]3CN(S(=O)(=O)c4ccccc4)C[C@H]2N3)cc1 (some centres undefined) | x | x | x | 2.2
CCCNC(=O)N[C@H]1C=C[C@H](CC(=O)N2CCN(C)CC2)O[C@H]1CO | -2.3 | x | x | -9.9
COCC#Cc1ccc2c(c1)O[C@@H](CN(C)S(=O)(=O)c1cccc(OC)c1)[C@@H](C)CN([C@H](C)CO)S2(=O)=O | -0.5 | x | x | -8.3
CCOC(=O)c1cnc2c(ccc3ccccc32)c1NCCCN(C)C | 6.5 | 98.4* | -4.1 | 0.7
CCN(CC)c1ccc(N=Cc2cc(Br)ccc2O)cc1 | x | 1.0 | 58.6* | -2.6
CN1CCN(C(=O)C[C@H]2CC[C@@H]3[C@H](COC[C@@H](O)CN3C(=O)Nc3cc(Cl)cc(Cl)c3)O2)CC1 | -0.4 | x | x | 8.0
COC(=O)[C@@]12CCCN1[C@H](c1ccc(-c3ccccc3)cc1)[C@@H]1C(=O)N(C)C(=O)[C@@H]12 | 0.0 | -1.5 | 1.8 | 65.5*
SMILES | PglD DTNB | Glyco luc inh | Rtt109 Vps75 | DENV2 CPE
O[C@H]1CN(CC2CCCCC2)[C@@H](c2ccc(Cl)cc2)C[C@@H]1n1cc(C2CC2)nn1 | -3.1 | -9.2 | x | 45.3*
CCCCN(C(=O)c1cc(-c2ccco2)nc2ccccc12)c1c(N)n(CCCC)c(=O)[nH]c1=O | x | -2.0 | 12.9 | 108.7*
C[C@H](CO)N1C[C@H](C)[C@@H](CN(C)S(=O)(=O)c2cccs2)OCCCC[C@H](C)Oc2ccc(NC(=O)c3ccccc3)cc2C1=O | 3.5 | x | x | 17.4
O=C(NCCN1CCOCC1)c1ccccc1-c1ccccc1 | 4.6 | -0.4 | 3.3 | x
CC(=O)Nc1ccc(C(=O)N/N=C/c2ccccc2OCc2ccccc2)cc1 | 1.4 | 41.0* | -4.0 | 1.3
CC=Cc1ccc2n(c1=O)C[C@H]1[C@H](CO)[C@@H](C(=O)NCC)[C@@H]2N1CC1CCOCC1 (mixture of isomers) | -3.3 | x | x | -1.4
C[C@@H]1CN([C@@H](C)CO)C(=O)Cc2cc(NC(=O)Nc3cccc4ccccc34)ccc2O[C@H]1CN(C)Cc1ccccc1 | -2.9 | x | x | 20.4*
O=C(N[C@@H]1C=C[C@H](CC(=O)N2CCc3ccccc3C2)O[C@H]1CO)C1CCC1 | -2.2 | x | x | -13.4

Source: PubChem BioAssay
